# Assay results published in the supplement of paper PMC10515830.
# Where a name gives a salt, the structure may show the parent alone.
# Legend:
# Conditions in all cases: 10 µM; exposure time 6 h
# [1] = system: Danio rerio larvae (5 dpf); test: difference in excitability vs DMSO (percentage points); higher = more excitable than DMSO
# Method in brief: (§1)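 Wild-type zebrafish larvae at 5 dpf were kept in 96-well plates and exposed for 6 h to 100 µL egg water holding library compound at a final concentration of 10 µM. From 3 h into exposure, the plates were held at 28.5 ℃ and photographed every 6 s through a 3-h programme of moving lines and 100 ms, 400Hz tones. Each behaviour was scored by Z-LaP Tracker, a DeepLabCut model, and averaged over 48 larvae per compound. Every value gives the compound mean minus the vehicle control mean, in percentage points.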
# [2] = system: Danio rerio larvae (5 dpf); test: difference in startle response vs DMSO (percentage points); higher = stronger startle than DMSO
# Method in brief: as §1
# [3] = system: Danio rerio larvae (5 dpf); test: difference in activity during first hour vs DMSO (percentage points); higher = more activity than DMSO
# Method in brief: as §1
# [4] = system: Danio rerio larvae (5 dpf); test: difference in habituation to acoustic stimuli vs DMSO (percentage points); higher = more habituation than DMSO
# Method in brief: as §1
# [5] = system: Danio rerio larvae (5 dpf); test: difference in combined optomotor response to red, green and blue moving lines vs DMSO (percentage points); higher = stronger optomotor response than DMSO
# Method in brief: as §1
Structure (SMILES),difference in excitability [1],difference in startle response [2],difference in activity during first hour [3],difference in habituation to acoustic stimuli [4],difference [5]
CCO/N=C(\C(=O)N[C@@H]1C(=O)N2C(C(=O)[O-])=C(Sc3nc(-c4cc[n+](C)cc4)cs3)CS[C@H]12)c1nsc(NP(=O)(O)O)n1,2.56,0.685,4.29,-3.93,-5.35
CCOC(=O)[C@H](CCc1ccccc1)N[C@@H](C)C(=O)N1[C@H](C(=O)O)C[C@@H]2CCC[C@@H]21 [Ramipril],-5.85,-2.41,5.42,-0.379,7.67
FC(F)OC(Cl)C(F)(F)F (stereo not given) [Isoflurane],11.1,8.95,-15.9,-1.84,-13
CN1CCC(=C2c3ccccc3C=Cc3ccccc32)CC1 [Cyproheptadine (hydrochloride hydrate)],6.61,-4.47,-3.08,-11.2,-16.4
CN[C@H](CC(C)C)C(=O)N[C@H]1C(=O)N[C@@H](CC(N)=O)C(=O)N[C@H]2C(=O)N[C@H]3C(=O)N[C@H](C(=O)N[C@H](C(=O)O)c4cc(O)cc(O)c4-c4cc3ccc4O)[C@H](O)c3ccc(c(Cl)c3)Oc3cc2cc(c3O[C@@H]2O[C@H](CO)[C@@H](O)[C@H](O)[C@H]2O[C@H]2C[C@](C)(N)[C@H](O)[C@H](C)O2)Oc2ccc(cc2Cl)[C@H]1O [Vancomycin (hydrochloride)],-0.532,-0.846,1.02,-1.36,9.98
C=CC1=C(C(=O)O)N2C(=O)[C@@H](NC(=O)/C(=N\O)c3csc(N)n3)[C@H]2SC1 [Cefdinir],6.83,5.77,6.72,-1.11,4.15
CN1CCC[C@@H]1CCO[C@](C)(c1ccccc1)c1ccc(Cl)cc1 [Clemastine (fumarate)],26.5,-6.88,-0.468,-2.97,6.17
C[C@H]1C[C@H]2[C@@H]3CCC4=CC(=O)C=C[C@]4(C)[C@@]3(F)[C@@H](O)C[C@]2(C)[C@@]1(O)C(=O)CO [Betamethasone],19.9,8.22,-16.1,3.7,5.5
N[C@@H]1CCCCN(c2c(F)cc3c(=O)c(C(=O)O)cn(C4CC4)c3c2Cl)C1 [Besifloxacin (hydrochloride)],13,0.0054,5.97,-5.08,0.455
CC[C@@]1(O)C(=O)OCc2c1cc1n(c2=O)Cc2cc3c(CN(C)C)c(O)ccc3nc2-1 [Topotecan (hydrochloride)],4.94,-0.393,0.473,-4.39,1.01
C=C[C@]1(C)C[C@@H](OC(=O)CS[C@@H]2C[C@H]3CC[C@@H](C2)N3C)[C@]2(C)[C@H](C)CC[C@]3(CCC(=O)[C@H]32)[C@@H](C)[C@@H]1O [Retapamulin],25.1,5.21,-2.58,1.86,5.67
Nc1ccc(S(=O)(=O)c2ccc(N)cc2)cc1 [Dapsone],4.16,3.11,2.88,2.23,1.86
C[N+](C)(C)CC=O [Betaine Aldehyde (chloride)],7.5,1.56,10.1,-0.929,4.79
NCCCC(O)(P(=O)(O)O)P(=O)(O)O [Alendronate (sodium hydrate)],-4.92,0.325,-3.96,-4.98,5.9
C=C1/C(=C\C=C2/CCC[C@]3(C)[C@@H]([C@H](C)/C=C/[C@H](C)C(C)C)CC[C@@H]23)C[C@@H](O)C[C@@H]1O [1-hydroxy Vitamin D2],1.72,-1.97,2.97,0.874,6.19
COc1ccc2cc(CCC(C)=O)ccc2c1 [Nabumetone],0.732,-0.884,1.19,-1.53,0.192
CC(C)(C)NCC(O)c1ccc(O)c(CO)c1 (stereo not given) [Salbutamol (hydrochloride)],7.67,-7.77,15.5,-0.991,4.05
CC(C)CN(C[C@@H](O)[C@H](Cc1ccccc1)NC(=O)O[C@H]1CO[C@H]2OCC[C@H]21)S(=O)(=O)c1ccc(N)cc1 [Darunavir],-1.86,0.437,0.73,2.66,5.61
CC[C@]1(O)C[C@@H]2CN(CCc3c([nH]c4ccccc34)[C@@](C(=O)OC)(c3cc4c(cc3OC)N(C)[C@H]3[C@@](O)(C(=O)OC)[C@H](OC(C)=O)[C@]5(CC)C=CCN6CC[C@]43[C@@H]65)C2)C1 [Vinblastine (sulfate)],11.1,-3.06,-6.36,-2.13,-3.97
O=C(O)CCCN1CCC(O[C@@H](c2ccc(Cl)cc2)c2ccccn2)CC1 [Bepotastine (besylate)],13.3,3.74,0.00178,0.195,1.29

Structure (SMILES),difference in excitability [1],difference in startle response [2],difference in activity during first hour [3],difference in habituation to acoustic stimuli [4],difference [5]
Nc1nc(CC(=O)Nc2ccc(CCNC[C@H](O)c3ccccc3)cc2)cs1 [Mirabegron],15.7,-0.811,3.64,-4.56,3.08
O=C(c1ccc(OCCN2CCCCC2)cc1)c1c(-c2ccc(O)cc2)sc2cc(O)ccc12 [Raloxifene (hydrochloride)],22,-0.808,-9.71,2.6,1.59
COC(=O)[C@@H]1CC2=CC(=O)CC[C@]2(C)[C@@]23O[C@@H]2C[C@@]2(C)[C@@H](CC[C@@]24CCC(=O)O4)[C@H]13 [Eplerenone],2.31,-5.25,4.97,4.87,4.83
Cc1nnc(SCC2=C(C(=O)O)N3C(=O)[C@@H](NC(=O)Cn4cnnn4)[C@H]3SC2)s1 [Cefazolin (sodium salt)],9.87,-2.79,7.43,-0.463,5.77
CCCCC[C@H](O)CC[C@@H]1[C@H]2Cc3cccc(OCC(=O)O)c3C[C@H]2C[C@H]1O [Treprostinil],-4.04,-1.85,4.94,-2.5,-6.11
CO[C@H]1O[C@@H]2O[C@@]3(C)CC[C@H]4[C@H](C)CC[C@@H]([C@H]1C)[C@@]24OO3 [Artemether],17.2,3.03,-1.53,3.23,7.61
CC[C@H](C)C(=O)O[C@H]1C[C@H](O)C=C2C=C[C@H](C)[C@H](CC[C@@H](O)C[C@@H](O)CC(=O)O)[C@H]21 [Pravastatin (sodium salt)],1.5,5.8,9.55,-2.28,1.82
CCNC(=O)[C@@H]1CCCN1C(=O)[C@H](CCCNC(=N)N)NC(=O)[C@H](CC(C)C)NC(=O)[C@@H](CC(C)C)NC(=O)[C@H](Cc1ccc(O)cc1)NC(=O)[C@H](CO)NC(=O)[C@H](Cc1c[nH]c2ccccc12)NC(=O)[C@H](Cc1c[nH]cn1)NC(=O)[C@@H]1CCC(=O)N1 [Leuprorelin (acetate)],16.2,-0.397,-3.87,1.37,4.92
CC(CCc1ccc(O)cc1)NCCc1ccc(O)c(O)c1 (stereo not given) [Dobutamine (hydrochloride)],10.9,6.81,-2.65,12,13.9
C[C@H](N[C@@H](CCc1ccccc1)C(=O)O)C(=O)N1CCC[C@H]1C(=O)O [Enalaprilat (hydrate)],-0.583,-2.87,9.36,1.38,1.55
CC(=O)Oc1ccccc1C(=O)Nc1ncc([N+](=O)[O-])s1 [Nitazoxanide],12.9,-13.9,-14.8,-12.4,-17.8
CNC(=C[N+](=O)[O-])NCCSCc1csc(CN(C)C)n1 [Nizatidine],-3.87,-1.69,7.71,2.96,2.72
Cc1ccc(O)c([C@H](CCN(C(C)C)C(C)C)c2ccccc2)c1 [Tolterodine (tartrate)],11.1,-0.221,-20.3,-5.38,-10.6
CCCCc1ncc(/C=C(\Cc2cccs2)C(=O)O)n1Cc1ccc(C(=O)O)cc1 [Eprosartan (mesylate)],7.16,-7.77,-8.19,-4.96,5.89
CCC(=O)O[C@]1(C(=O)SCF)[C@H](C)C[C@H]2[C@@H]3C[C@H](F)C4=CC(=O)C=C[C@]4(C)[C@@]3(F)[C@@H](O)C[C@@]21C [Fluticasone Propionate],-4.47,-3.21,11.5,1.17,14.7
CNCCCC12CCC(c3ccccc31)c1ccccc12 [Maprotiline (hydrochloride)],-2.87,5.37,-7.95,0.965,2.3
CN(C)CCC=C1c2ccccc2COc2ccccc21 [Doxepin (hydrochloride)],9.9,-1.02,0.133,2.48,4.43
CCN(Cc1ccncc1)C(=O)C(CO)c1ccccc1 (stereo not given) [Tropicamide],1.51,-4.55,14.3,-1.41,6.16
Nc1cc(-c2ccncc2)c[nH]c1=O [Amrinone],-0.366,5.87,-4.08,9.44,0.366
Cc1nccn1CC1CCc2c(c3ccccc3n2C)C1=O (stereo not given) [Ondansetron (hydrochloride hydrate)],12.1,-1.85,6.77,-3.59,4.66
